We go through 7 compounds from PubChem BioAssay (EPA / NIEHS).

Records with an inconclusive call do not appear. Calls of active or inactive are those of the source. The calls were made as follows, unless noted: active = hit-call score of the fitted dose curve at least 0.9, where 1 is the maximum; inconclusive = response in the unintended direction; inactive = score below 0.9.

Experiment [1] has as its target Retinoic acid receptor alpha (Homo sapiens) (UniProt P10276). The experiment can be described thus: ATG_DR5_RAR_CIS: Attagene CIS-FACTORIAL HepG2 Assay for human Retinoic Acid Receptor Alpha (RARE), DR5 submotif (AID 2282934; active = hit-call score of the fitted dose curve at least 0.9, where 1 is the maximum; inactive = score below 0.9). Conditions: HepG2 Attagene cis-factorial RARE DR5 reporter, mRNA; actives raise or lower the signal. An outline of the steps:
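Reporter transcripts from a DR5-regulated unit, measured via RT-PCR plus capillary electrophoresis, reflect endogenous RAR activity in transiently transfected human HepG2 liver cells. Exposure lasted 24 h; gain or loss of signal scored against DMSO.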

Experiment [2] can be described thus: ATG_PBREM_CIS: Attagene CIS-FACTORIAL HepG2 Assay for human Phenobarbital-responsive Enhancer Module (PBREM) (AID 2282955; active = hit-call score of the fitted dose curve at least 0.9, where 1 is the maximum; inactive = score below 0.9). To be noted: HepG2 PBREM cis-reporter, Attagene multiplexed transcription; actives raise or lower the signal. In outline:
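HepG2 cells transiently transfected with multiple cis-regulated reporter transcription units; endogenous factor activity at the PBREM element measured as reporter mRNA 24 h after dosing, via RT-PCR and capillary electrophoresis of fluorescent fragments; bidirectional fitting versus DMSO.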

For experiment [3], the target named is Nuclear receptor subfamily 1 group I member 3 (Homo sapiens) (UniProt Q14994). The experiment is described as follows: ATG_CAR_TRANS: Attagene TRANS-FACTORIAL HepG2 Assay for human Constitutive Androstane Receptor (CAR) (AID 2282969).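 Also: activators raise reporter mRNA above DMSO so AC50 marks induction.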 To be noted: HepG2 Attagene TRANS-FACTORIAL CAR reporter. In outline:
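Signal is reporter mRNA induction relative to DMSO, measured 24 h after dosing by RT-PCR with fluorescent primer extension and capillary electrophoresis. Human HepG2 liver cells carried transiently transfected chimeric NR-Gal4/GAL4-UAS reporter constructs.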

For experiment [4], the target named is Oxysterols receptor LXR-alpha (Homo sapiens) (UniProt Q13133). The experiment is described as follows: ATG_LXRa_TRANS: Attagene TRANS-FACTORIAL HepG2 Assay for human Liver X Receptor alpha (LXRa) (AID 2282980). Conditions: HepG2 Attagene TRANS reporter, LXRa transactivation. In outline:
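Transfect HepG2 with GAL4-UAS multiplex reporter constructs (TRANS format, chimeric receptor-GAL4); treat 24 h; extract RNA, reverse-transcribe, PCR-amplify, FAM-label, HpaI-digest; resolve fragments by capillary electrophoresis. Upward response vs DMSO.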

Experiment [5] addresses Oxysterols receptor LXR-beta (Homo sapiens) (UniProt P55055). The experiment is described as follows: ATG_LXRb_TRANS: Attagene TRANS-FACTORIAL HepG2 Assay for human Liver X Receptor beta (LXRb) (AID 2282981). Conditions: HepG2 Attagene TRANS GAL4-LXRb reporter, mRNA. An outline of the steps:
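After 24 h chemical treatment of transfected HepG2 cells carrying exogenous NR-Gal4 chimeras, reporter mRNA was quantified by fluorescent RT-PCR and capillary electrophoresis; activity taken as increase over DMSO controls.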

The nature of experiment [6]: ATG_M_32_TRANS: Attagene TRANS-FACTORIAL HepG2 Assay for M32 Transcription Factor (Internal Marker) (AID 2282984).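 Also: transcript level of a background control reporter unit measured by RT-PCR and capillary electrophoresis.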 To be noted: HepG2 Attagene TRANS M32 internal marker reporter. An outline of the steps:
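Internal background reporter in transfected HepG2: after 24 h chemical exposure, RNA reverse-transcribed, reporter cDNA amplified, fluorescently labelled and HpaI-cut, then sized by capillary electrophoresis. Gain of signal fitted against DMSO control.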

Experiment [7] has as its target Nuclear receptor subfamily 4 group A member 2 (Homo sapiens) (UniProt P43354). The experiment is described as follows: ATG_NURR1_TRANS: Attagene TRANS-FACTORIAL HepG2 Assay for human Nuclear Receptor Related Protein 1 (NURR1) (AID 2282985). To be noted: HepG2 Attagene TRANS reporter, mRNA readout. In outline: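 Reporter transcript induction, measured by RT-PCR with fluorescent labelling, HpaI digestion and capillary electrophoresis, after 24 hr dosing of human HepG2 cells transiently expressing an exogenous NR-Gal4 fusion with GAL4-UAS-driven reporters; DMSO as baseline.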

For experiment [8], the target named is human Peroxisome Proliferator-activated Receptor delta (PPARd), PPARD (gene 5467) (UniProt Q03181). The experiment can be described thus: ATG_PPARd_TRANS: Attagene TRANS-FACTORIAL HepG2 Assay for human Peroxisome Proliferator-activated Receptor delta (PPARd) (AID 2283002). An outline of the steps: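 Read-out is induced reporter mRNA, quantified by RT-PCR with fluorescent labelling and capillary electrophoresis after 24 h dosing. Cells are HepG2 transiently carrying multiple GAL4-UAS reporter units driven by exogenous NR-GAL4 chimeras; DMSO serves as baseline.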

In experiment [9] the target is human RAR-related Orphan Receptor beta (RORb), RORB (gene 6096) (UniProt Q92753). The experiment is described as follows: ATG_RORb_TRANS: Attagene TRANS-FACTORIAL HepG2 Assay for human RAR-related Orphan Receptor beta (RORb) (AID 2283010). An outline of the steps:
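Transfect HepG2 with multiple GAL4-UAS reporter transcription units; dose chemicals for 24 h; isolate RNA, reverse-transcribe and PCR-amplify reporter sequences; label, digest and resolve fragments by capillary electrophoresis; fit increases relative to DMSO.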

For experiment [10], the target named is human Vitamin D Receptor (VDR), VDR (gene 7421) (UniProt P11473). The experiment can be described thus: ATG_VDR_TRANS: Attagene TRANS-FACTORIAL HepG2 Assay for human Vitamin D Receptor (VDR) (AID 2283022). An outline of the steps:
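Steps: transfect HepG2 with GAL4-UAS-driven reporter constructs; dose compounds 24 h; isolate RNA, reverse-transcribe, PCR-amplify with 6-FAM-labelled primer extension and HpaI digestion; quantify fragments by capillary electrophoresis relative to DMSO.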

The target of experiment [11] is Glucocorticoid receptor (Homo sapiens) (UniProt P04150). The experiment is described as follows: ATG_GR_TRANS: Attagene TRANS-FACTORIAL HepG2 Assay for human Glucocorticoid Receptor (GR) (AID 2282978).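 Also: activators score as hits since higher reporter transcript over DMSO is fitted.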 To be noted: HepG2 Attagene TRANS GR reporter, mRNA transcription. An outline of the steps: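 HepG2 cells transiently transfected with multiplexed reporter units in which chimeric NR-GAL4 proteins drive GAL4-UAS reporters; 24 h compound exposure. Reporter mRNA measured by RT-PCR, 6-FAM labelling, HpaI digestion and capillary electrophoresis; gain-of-signal fitted versus DMSO.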

The nature of experiment [12]: TOX21_p53_BLA_p2_viability: Viability Assessment in the Tox21 HCT-116 p53 Agonism Beta-lactamase Assay, Phase 2 (AID 2283591).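 Also: compound exposure lasted 16 h at 37 °C; actives lower the ATP signal meaning cytotoxicity.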 An outline of the steps: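 Cytotoxicity readout: CellTiter-Glo ATP luminescence, 30 min at room temperature, after the beta-lactamase read. Cells were HCT116 exposed 16 h at 37C to compounds pin-transferred at 217-fold dilution from DMSO stocks.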

Experiment [13] concerns the target Bile acid receptor (Homo sapiens) (UniProt Q96RI1). The experiment is described as follows: ATG_IR1_CIS: Attagene CIS-FACTORIAL HepG2 Assay for human Nuclear Receptor Subfamily 1 Group H Member 4 (NR1H4), IR1 submotif (AID 2282946; active = hit-call score of the fitted dose curve at least 0.9, where 1 is the maximum; inactive = score below 0.9). Conditions: IR1 reporter transcription, actives raise or lower the signal. An outline of the steps: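 HepG2 cells transiently transfected with multiplexed cis-element reporter units read endogenous transcription factor activity. After 24 h compound exposure, reporter mRNA was quantified by RT-PCR, fluorescent labelling, HpaI digestion and capillary electrophoresis; bidirectional fitting versus DMSO baseline.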

Experiment [14] addresses human Peroxisome Proliferator-activated Receptor alpha (PPARa), PPARA (gene 5465) (UniProt Q07869). The experiment can be described thus: ATG_PPARa_TRANS: Attagene TRANS-FACTORIAL HepG2 Assay for human Peroxisome Proliferator-activated Receptor alpha (PPARa) (AID 2283001). An outline of the steps: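 Reporter transcripts quantified by RT-PCR plus capillary electrophoresis after 24 h treatment, fitted upward relative to DMSO. Cells: human HepG2 transiently carrying multiple GAL4-UAS reporter units driven by NR-Gal4 chimeras.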

For experiment [15], the target named is Peroxisome proliferator-activated receptor gamma (Homo sapiens) (UniProt P37231). The experiment can be described thus: ATG_PPARg_TRANS: Attagene TRANS-FACTORIAL HepG2 Assay for human Peroxisome Proliferator-activated Receptor-gamma (PPARg) (AID 2283007). An outline of the steps: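 HepG2 cells transiently transfected with multiplexed GAL4-UAS reporter units and exogenous chimeric NR-Gal4 proteins; reporter mRNA quantified after 24 h compound exposure by RT-PCR, fluorescent labelling, HpaI digestion and capillary electrophoresis; gain-of-signal fitted versus DMSO baseline.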

In experiment [16] the target is human Thyroid Receptor alpha (THRa1), THRA (gene 7067) (UniProt P10827). The experiment can be described thus: ATG_THRa1_TRANS: Attagene TRANS-FACTORIAL HepG2 Assay for human Thyroid Receptor alpha (THRa1) (AID 2283014). An outline of the steps:
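Reporter transcript induction, read by capillary electrophoresis of 6-FAM-labelled RT-PCR products, reflects activity of a transfected THRa1-Gal4 fusion in HepG2 liver cells. Cells were dosed for 24 h; activity was fitted in the positive direction against DMSO.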

A short description of experiment [17]: TOX21_p53_BLA_p3_viability: Viability Assessment in the Tox21 HCT-116 p53 Agonism Beta-lactamase Assay, Phase 3 (AID 2283593).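 Also: cells exposed to compound for 16 h before reading.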 In outline:
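Cellular ATP was quantified by CellTiter-Glo luminescence, read after 30 min at room temperature. Beforehand, HCT116 cells (4000/well) received compound 5 h post-seeding, 217-fold diluted from DMSO, then incubated 16 h at 37C.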

Experiment [18] can be described thus: TOX21_p53_BLA_p4_viability: Viability Assessment in the Tox21 HCT-116 p53 Agonism Beta-lactamase Assay, Phase 4 (AID 2283597).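 Also: hits lower the luminescence signal meaning cytotoxicity.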 In outline:
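Readout: ATP luminescence (CellTiter-Glo), measured 30 min after reagent addition at RT. The reagent followed a 2 h CCF4-AM incubation, and the cells had been exposed to compound for 16 h at 37C.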

The nature of experiment [19]: CCTE_Harrill_HTTr_Apoptosis_MCF7: CCTE's 6-hour Apoptosis Assessment for the High-Throughput Transcriptomics (HTTr) Platform, in MCF-7 cells cultured in DMEM + 10% fetal bovine serum, Harrill Lab (AID 2284011; active = hit-call score of the fitted dose curve at least 0.9, where 1 is the maximum; inactive = score below 0.9). An outline of the steps:
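MCF-7 (DMEM + 10% FBS), 384-well; 8-pt dilution series, 6 h chemical exposure; caspase-3/7 activation via CellEvent Caspase 3/7 Green, HCI; bidirectional fit vs DMSO.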

Experiment [20] is described as follows: ATG_GAL4_TRANS: Attagene TRANS-FACTORIAL HepG2 Assay for GAL4 (Internal Marker) (AID 2282976). Conditions: HepG2 Attagene TRANS GAL4 internal marker reporter. An outline of the steps:
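First, HepG2 cells were transfected with reporter units under GAL4-UAS control. Next, they were treated with chemical for 24 h. Finally, RNA was reverse-transcribed, PCR-amplified, FAM-labelled and resolved by capillary electrophoresis, with induction scored against DMSO.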

human Peroxisome Proliferator-activated Receptor alpha (PPARa), PPARA (gene 5465), sequence (Q07869 whole entry, looked up, the tested form may be a part): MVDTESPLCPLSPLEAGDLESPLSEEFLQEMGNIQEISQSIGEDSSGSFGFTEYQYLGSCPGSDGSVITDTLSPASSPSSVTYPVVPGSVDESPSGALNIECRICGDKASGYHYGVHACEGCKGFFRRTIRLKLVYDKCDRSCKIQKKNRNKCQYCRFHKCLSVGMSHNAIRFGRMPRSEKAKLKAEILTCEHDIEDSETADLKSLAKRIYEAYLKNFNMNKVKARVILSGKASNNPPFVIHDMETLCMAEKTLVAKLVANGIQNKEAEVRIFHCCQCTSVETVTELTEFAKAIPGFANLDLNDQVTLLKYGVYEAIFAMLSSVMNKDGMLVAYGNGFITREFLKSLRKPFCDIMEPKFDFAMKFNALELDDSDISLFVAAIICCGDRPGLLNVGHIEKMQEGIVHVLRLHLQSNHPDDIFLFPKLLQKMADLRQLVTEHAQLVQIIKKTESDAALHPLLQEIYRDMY
Nuclear receptor subfamily 1 group I member 3 (Homo sapiens), sequence (Q14994 whole entry, looked up, the tested form may be a part): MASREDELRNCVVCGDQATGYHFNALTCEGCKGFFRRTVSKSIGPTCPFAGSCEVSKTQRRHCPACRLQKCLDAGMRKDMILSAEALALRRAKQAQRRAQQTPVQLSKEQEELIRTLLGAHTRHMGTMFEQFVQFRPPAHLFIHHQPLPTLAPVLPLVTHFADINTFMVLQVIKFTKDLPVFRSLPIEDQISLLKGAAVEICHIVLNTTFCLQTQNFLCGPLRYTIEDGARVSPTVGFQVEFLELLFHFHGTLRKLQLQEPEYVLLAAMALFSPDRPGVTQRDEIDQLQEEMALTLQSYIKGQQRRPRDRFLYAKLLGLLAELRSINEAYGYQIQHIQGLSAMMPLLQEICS
Glucocorticoid receptor (Homo sapiens), sequence (P04150 whole entry, looked up, the tested form may be a part): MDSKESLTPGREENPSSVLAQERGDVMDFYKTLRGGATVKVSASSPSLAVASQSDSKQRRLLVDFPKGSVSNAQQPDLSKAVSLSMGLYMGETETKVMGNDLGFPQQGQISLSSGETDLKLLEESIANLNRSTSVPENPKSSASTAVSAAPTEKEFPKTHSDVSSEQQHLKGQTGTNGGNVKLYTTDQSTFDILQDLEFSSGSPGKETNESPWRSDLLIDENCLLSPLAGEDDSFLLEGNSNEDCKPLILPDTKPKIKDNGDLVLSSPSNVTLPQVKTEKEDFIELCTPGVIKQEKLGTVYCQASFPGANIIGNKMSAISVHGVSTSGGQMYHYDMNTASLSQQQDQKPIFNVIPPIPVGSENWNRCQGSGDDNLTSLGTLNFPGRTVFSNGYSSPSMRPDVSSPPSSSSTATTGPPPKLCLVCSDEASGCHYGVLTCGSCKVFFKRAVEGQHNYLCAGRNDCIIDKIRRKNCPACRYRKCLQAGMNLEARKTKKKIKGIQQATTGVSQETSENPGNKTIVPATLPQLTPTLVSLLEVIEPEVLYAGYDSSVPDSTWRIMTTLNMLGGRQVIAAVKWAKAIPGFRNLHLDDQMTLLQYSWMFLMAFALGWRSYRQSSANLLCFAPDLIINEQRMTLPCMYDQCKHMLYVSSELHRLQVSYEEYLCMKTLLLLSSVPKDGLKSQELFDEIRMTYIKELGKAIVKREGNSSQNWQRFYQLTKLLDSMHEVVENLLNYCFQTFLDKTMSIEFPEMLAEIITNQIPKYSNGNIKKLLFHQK
Oxysterols receptor LXR-alpha (Homo sapiens), sequence (Q13133 whole entry, looked up, the tested form may be a part): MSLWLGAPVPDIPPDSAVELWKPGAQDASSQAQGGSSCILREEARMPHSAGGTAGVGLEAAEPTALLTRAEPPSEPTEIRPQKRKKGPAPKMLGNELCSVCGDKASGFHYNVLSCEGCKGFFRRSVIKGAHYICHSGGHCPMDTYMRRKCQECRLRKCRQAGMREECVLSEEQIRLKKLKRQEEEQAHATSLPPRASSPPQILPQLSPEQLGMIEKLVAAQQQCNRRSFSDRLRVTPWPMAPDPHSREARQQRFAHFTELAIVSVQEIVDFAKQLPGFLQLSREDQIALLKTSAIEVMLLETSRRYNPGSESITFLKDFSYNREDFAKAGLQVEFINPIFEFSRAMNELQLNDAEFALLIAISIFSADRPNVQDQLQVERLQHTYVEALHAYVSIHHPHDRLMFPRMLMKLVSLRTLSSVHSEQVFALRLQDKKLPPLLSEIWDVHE
Nuclear receptor subfamily 4 group A member 2 (Homo sapiens), sequence (P43354 whole entry, looked up, the tested form may be a part): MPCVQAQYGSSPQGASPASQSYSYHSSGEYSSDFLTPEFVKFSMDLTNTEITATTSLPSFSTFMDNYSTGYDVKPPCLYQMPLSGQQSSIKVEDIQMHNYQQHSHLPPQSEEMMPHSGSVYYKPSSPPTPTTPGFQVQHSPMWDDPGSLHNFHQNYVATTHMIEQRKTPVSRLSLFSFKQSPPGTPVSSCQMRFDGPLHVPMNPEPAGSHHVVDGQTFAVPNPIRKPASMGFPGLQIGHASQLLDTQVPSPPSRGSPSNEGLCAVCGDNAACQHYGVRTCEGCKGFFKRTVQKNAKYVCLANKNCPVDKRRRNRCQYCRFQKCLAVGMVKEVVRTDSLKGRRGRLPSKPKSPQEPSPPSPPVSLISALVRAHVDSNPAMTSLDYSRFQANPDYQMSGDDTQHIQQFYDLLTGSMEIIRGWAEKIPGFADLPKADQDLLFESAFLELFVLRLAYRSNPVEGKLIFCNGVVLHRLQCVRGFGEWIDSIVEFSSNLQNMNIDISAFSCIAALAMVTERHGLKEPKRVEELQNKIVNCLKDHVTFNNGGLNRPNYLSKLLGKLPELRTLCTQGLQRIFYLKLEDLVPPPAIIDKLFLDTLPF
Oxysterols receptor LXR-beta (Homo sapiens), sequence (P55055 whole entry, looked up, the tested form may be a part): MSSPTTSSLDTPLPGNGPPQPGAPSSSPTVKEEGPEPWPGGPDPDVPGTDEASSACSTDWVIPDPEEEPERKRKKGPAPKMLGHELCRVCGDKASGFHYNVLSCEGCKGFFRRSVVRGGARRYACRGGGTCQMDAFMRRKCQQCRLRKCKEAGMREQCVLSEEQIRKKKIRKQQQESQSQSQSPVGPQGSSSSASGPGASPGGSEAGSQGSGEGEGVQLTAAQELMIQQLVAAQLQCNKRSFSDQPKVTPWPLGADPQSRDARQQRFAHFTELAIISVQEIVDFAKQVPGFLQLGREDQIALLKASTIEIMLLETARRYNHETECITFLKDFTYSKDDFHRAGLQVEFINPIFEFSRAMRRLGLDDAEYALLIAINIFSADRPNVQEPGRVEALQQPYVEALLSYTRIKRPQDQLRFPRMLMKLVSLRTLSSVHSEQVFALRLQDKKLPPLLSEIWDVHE
human Peroxisome Proliferator-activated Receptor delta (PPARd), PPARD (gene 5467), sequence (Q03181 whole entry, looked up, the tested form may be a part): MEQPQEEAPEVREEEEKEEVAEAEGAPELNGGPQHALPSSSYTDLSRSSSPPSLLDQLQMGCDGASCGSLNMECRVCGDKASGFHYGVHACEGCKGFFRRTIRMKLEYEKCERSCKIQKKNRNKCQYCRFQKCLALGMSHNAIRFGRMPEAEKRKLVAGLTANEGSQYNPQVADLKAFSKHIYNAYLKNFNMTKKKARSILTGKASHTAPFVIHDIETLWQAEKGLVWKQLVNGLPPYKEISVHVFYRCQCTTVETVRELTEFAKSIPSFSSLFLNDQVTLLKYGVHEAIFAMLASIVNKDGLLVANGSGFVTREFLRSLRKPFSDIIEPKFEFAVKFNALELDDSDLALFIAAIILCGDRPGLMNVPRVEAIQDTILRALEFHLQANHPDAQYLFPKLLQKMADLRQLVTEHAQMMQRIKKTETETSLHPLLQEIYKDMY
Retinoic acid receptor alpha (Homo sapiens), sequence (P10276 whole entry, looked up): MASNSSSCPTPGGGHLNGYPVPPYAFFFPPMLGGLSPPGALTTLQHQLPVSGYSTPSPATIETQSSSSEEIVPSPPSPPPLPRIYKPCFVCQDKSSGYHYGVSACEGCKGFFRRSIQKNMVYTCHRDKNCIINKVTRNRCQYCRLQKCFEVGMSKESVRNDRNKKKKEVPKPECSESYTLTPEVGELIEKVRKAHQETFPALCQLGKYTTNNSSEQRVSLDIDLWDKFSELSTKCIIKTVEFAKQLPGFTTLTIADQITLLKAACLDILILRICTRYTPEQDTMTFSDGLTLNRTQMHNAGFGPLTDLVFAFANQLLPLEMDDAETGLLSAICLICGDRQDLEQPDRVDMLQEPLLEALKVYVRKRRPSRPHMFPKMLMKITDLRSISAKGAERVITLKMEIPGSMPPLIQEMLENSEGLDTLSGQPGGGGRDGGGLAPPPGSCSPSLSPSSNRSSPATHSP
human Thyroid Receptor alpha (THRa1), THRA (gene 7067), sequence (P10827 whole entry, looked up, the tested form may be a part): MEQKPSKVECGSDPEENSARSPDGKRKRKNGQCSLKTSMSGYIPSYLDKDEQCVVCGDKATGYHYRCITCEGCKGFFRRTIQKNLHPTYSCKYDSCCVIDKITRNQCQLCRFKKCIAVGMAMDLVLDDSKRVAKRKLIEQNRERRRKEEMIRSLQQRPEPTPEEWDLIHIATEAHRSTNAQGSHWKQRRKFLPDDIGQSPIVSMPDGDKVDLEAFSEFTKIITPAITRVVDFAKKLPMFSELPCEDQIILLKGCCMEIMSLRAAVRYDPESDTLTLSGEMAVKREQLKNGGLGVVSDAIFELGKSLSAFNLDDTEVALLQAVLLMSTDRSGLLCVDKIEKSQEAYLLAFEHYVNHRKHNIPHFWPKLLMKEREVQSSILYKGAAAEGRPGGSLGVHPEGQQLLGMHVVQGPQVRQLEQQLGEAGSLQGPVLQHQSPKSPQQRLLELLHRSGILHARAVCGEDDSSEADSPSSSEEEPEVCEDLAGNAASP
human Vitamin D Receptor (VDR), VDR (gene 7421), sequence (P11473 whole entry, looked up, the tested form may be a part): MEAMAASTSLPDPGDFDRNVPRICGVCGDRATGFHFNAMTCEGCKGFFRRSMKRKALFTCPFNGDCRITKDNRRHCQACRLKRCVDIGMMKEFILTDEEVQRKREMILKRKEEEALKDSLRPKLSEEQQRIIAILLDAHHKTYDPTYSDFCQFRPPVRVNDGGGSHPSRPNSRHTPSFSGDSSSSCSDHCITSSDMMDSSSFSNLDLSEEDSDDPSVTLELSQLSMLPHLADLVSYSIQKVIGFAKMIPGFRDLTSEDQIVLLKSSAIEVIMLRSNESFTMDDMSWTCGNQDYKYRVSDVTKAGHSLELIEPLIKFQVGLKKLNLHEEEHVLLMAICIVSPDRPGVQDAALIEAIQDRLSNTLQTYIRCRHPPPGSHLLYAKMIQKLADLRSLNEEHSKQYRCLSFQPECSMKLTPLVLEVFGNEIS

`[CH3][Sn]([CH3])([Cl])[Cl]`: the result in [1], in [2], in experiment [3], in [4], in [5] and in experiment [6] was inactive. Moreover, the compound was classed as inactive in experiment [7], in [8], in [9] and in experiment [10].

Turning to `[CH3][Sn]([Cl])([Cl])[Cl]`, the outcome in experiment [1], in experiment [2], in experiment [3], in [11], in experiment [4] and in experiment [9] was inactive. Besides, the outcome in [12] was inactive.

Regarding `CCCOC(=O)c1ccccc1C(=O)OCCC`, the compound was called inactive in experiment [13], in experiment [4], in [5], in experiment [6], in experiment [7] and in experiment [14]. For the same compound, the outcome in experiment [8], in [16], in [12], in [17], in [18] and in [19] was inactive. The AC50 in experiment [15] is 86.3 µM (active).

As for `N#Cc1cccc(C#N)c1`, the compound was called inactive in [1], in experiment [2], in [20], in experiment [11], in experiment [4] and in experiment [6]. Also, the compound was classed as inactive in [14], in experiment [12], in experiment [17] and in experiment [18].

As for `C=C(Cl)Cl`, the compound was called inactive in experiment [1], in [2], in experiment [3], in experiment [20], in experiment [11] and in experiment [4]. The outcome in experiment [5], in experiment [7], in experiment [8], in experiment [12] and in experiment [18] was inactive.

Consider `CCC1CCC(=O)O1` (configuration not stated), for which the outcome in experiment [1], in experiment [6], in experiment [14], in experiment [8], in [16] and in experiment [10] was inactive.

On to `CC(C)[C@@H](C(=O)O[C@@H](C#N)c1cccc(Oc2ccccc2)c1)c1ccc(Cl)cc1`, for which the result in experiment [2], in experiment [3], in experiment [20], in experiment [7], in experiment [8] and in experiment [15] was inactive. Further, the call in experiment [16], in experiment [12], in experiment [18] and in [19] was inactive.

The term AC50 denotes the midpoint of the concentration-response curve, whichever way the signal moves.
